SMILES strings stand for the structures. In all, about 59,000 compounds went through this assay and about 6,500 (11%) were called active. Inconclusive results (about 15%) are left out. Cut-off read from the data, not from the text of the source: active = max dye-equivalent concentration above about 10 nM; inconclusive = mostly about 1.1 nM to 9.6 nM; inactive = weaker than that. For the sample, actives were picked, then their nearest neighbours and some compounds at random.

Experimental findings from PubChem BioAssay AID590 (National Center for Advancing Translational Sciences (NCATS), 2007) are described below.

This test in a line: qHTS Assay for Spectroscopic Profiling in A350 Spectral Region. The following applies: Compound autofluorescence, 340/450 nm, Alexa 350 dye-equivalents; stronger effect = higher value. For orientation: In qHTS, concentration-response curves come from the screen itself.
For `CC(=O)c1ccc(-n2nnnc2SCC(=O)N2CCN(C(=O)c3ccco3)CC2)cc1`, the max dye-equivalent concentration result is “inactive”.

Take `O=C(NCCN1CCOCC1)c1c(F)c(F)c(F)c(F)c1F`: the max dye-equivalent concentration entry was “inactive”.

As for `CCOC(=O)c1cccc(NC(=O)CCc2c(C)nc3ncnn3c2C)c1`, the max dye-equivalent concentration entry is “inactive”.

As for `C=C(C)COc1ccc(-c2n[nH]c(C)c2-c2ccccc2OC)c(O)c1`, the max dye-equivalent concentration entry was “inactive”.

Turning to `CCN(CC)S(=O)(=O)c1ccc(NC(=O)CN(c2cccc(F)c2)S(C)(=O)=O)cc1`, the max dye-equivalent concentration result is “inactive”.

In the case of `CCCCOc1ccc(C(C)(O)CCN2CCOCC2)cc1` (centres undefined), the max dye-equivalent concentration result is “inactive”.

On to `O=C(c1ccc([N+](=O)[O-])cc1)[C@@H](Br)[C@@H](Br)c1ccnc2ccccc12`, for which the max dye-equivalent concentration entry was “inactive”.

Consider `Cc1nnc(SCC(=O)N2CCc3ccccc32)n1-c1ccccc1`, for which the max dye-equivalent concentration entry was “inactive”.

For `O=S(=O)(c1ccc(Sc2nnc3ccccn23)nc1)N1CCOCC1`, the max dye-equivalent concentration result is “inactive”.

With `CCOC(=O)C1C(=O)C=C(c2ccc(OC)cc2)CC1c1ccco1` (centres undefined), the max dye-equivalent concentration was 11 nM (active).

Take `COc1cccc(CN2C(=O)CCC2(C)C(=O)NC2CCCCCC2)c1` (centres undefined): the max dye-equivalent concentration entry is “inactive”.

For the compound `CNc1nc(-c2ccccc2OC)nc2ccccc12`, the max dye-equivalent concentration entry was “inactive”.

For `CCOC(=O)c1sc(/N=C/Nc2nc(C)c(C(=O)OCC)s2)nc1C`, the max dye-equivalent concentration is 10 nM (active).

For the compound `Cc1ccc2nc(NC3=NCN(CCc4ccccc4)CN3)nc(C)c2c1`, the max dye-equivalent concentration entry is “inactive”.

Take `CCOC(=O)c1ccc(NC(=O)CSc2nnc(COc3ccccc3OC)n2C)cc1`: the max dye-equivalent concentration entry is “inactive”.

For the compound `CCOc1nc(OCC)nc(-n2cc(-c3ccccc3)nn2)n1`, the max dye-equivalent concentration entry is “inactive”.

Turning to `Cc1cc(=O)oc(C)c1C(=O)NC1CC(C)(C)NC(C)(C)C1`, the max dye-equivalent concentration entry is “inactive”.

In the case of `CN1C(=O)c2ccc(NC(=O)C3CCCCC3)cc2C1=O`, the max dye-equivalent concentration is 320 nM (active).

With `CCCc1[nH]nc2c1C(c1ccc(OC)c(Cn3nc(C)c(Br)c3C)c1)C(C#N)=C(N)O2` (centres undefined), the max dye-equivalent concentration entry is “inactive”.

On to `CCOC(=O)c1c(NC(=O)c2cccs2)sc(C)c1C`, for which the max dye-equivalent concentration was 180 nM (active).

For the compound `CSc1ccc(-c2c(C#N)c(N)nc3c2c(C)nn3-c2ccccc2)cc1`, the max dye-equivalent concentration is 360 nM (active).

As for `COc1ccccc1NC(=O)CSc1nc2sc(C)c(C)c2c(=O)n1Cc1ccco1`, the max dye-equivalent concentration entry was “inactive”.

On to `Cc1ccc2nc(CC(=O)c3ccc4ccccc4c3)c(=O)[nH]c2c1`, for which the max dye-equivalent concentration result is “inactive”.

Regarding `Cc1nnc(SCC(N)=O)n1CC1CCCO1` (centres undefined), the max dye-equivalent concentration entry was “inactive”.

In the case of `Cc1cn(C2C=CC(CO)O2)c(=O)[nH]c1=O` (centres undefined), the max dye-equivalent concentration entry is “inactive”.

`Cc1cc(C)nc(N(C#N)CC(=O)Nc2ccccc2)n1`: the max dye-equivalent concentration result is “inactive”.

With `COc1ccc(-n2c(=O)c(-c3cn(C)c4ccccc34)nc3cnc(OC)nc32)cc1`, the max dye-equivalent concentration result is “inactive”.

For `O=C(CC1Nc2ccccc2NC1=O)Nc1ccccc1` (centres undefined), the max dye-equivalent concentration was 100 nM (active).

`Cc1ccnc(SCCn2c(Br)nc3c2c(=O)[nH]c(=O)n3C)n1`: the max dye-equivalent concentration entry was “inactive”.

In the case of `Cc1nc2cnc(N3CCNCC3)nc2n(CCc2ccccc2)c1=O`, the max dye-equivalent concentration was 60 nM (active).

For `O=C(Cn1nnc(-c2ccccc2)n1)NCc1ccc2c(c1)OCO2`, the max dye-equivalent concentration result is “inactive”.

In the case of `CCOC(=O)CSc1nnc(CNc2ccc(F)cc2)o1`, the max dye-equivalent concentration entry was “inactive”.

Consider `CC(=O)NC(C)c1nc2ccccc2n1Cc1ccccc1F` (centres undefined), for which the max dye-equivalent concentration entry was “inactive”.

`CCCc1nnc(NC(=O)CN2C(=O)c3ccccc3S2(=O)=O)s1`: the max dye-equivalent concentration result is “inactive”.

Consider `O=C(c1csnn1)N1CCC[C@@]2(CCN(Cc3nccs3)C2)C1`, for which the max dye-equivalent concentration entry was “inactive”.

Consider `Cc1cc(C)c2c(c1)c(C)cc1nnc(SCC(=O)NCc3ccco3)n12`, for which the max dye-equivalent concentration result was “inactive”.

In the case of `COc1ccc(S(=O)(=O)Nc2c(C)n(C)n(-c3ccccc3)c2=O)cc1`, the max dye-equivalent concentration entry was “inactive”.

With `O=C(O)CCCc1ccccc1`, the max dye-equivalent concentration result was “inactive”.

`O=c1[nH]c(-c2ccccc2)c(-c2ccccc2)[nH]1`: the max dye-equivalent concentration is 14 nM (active).

On to `CN(C)CCSS(=O)(=O)O`, for which the max dye-equivalent concentration entry is “inactive”.

Consider `O=C(c1ccc2c(c1)N(Cc1ccc(F)cc1)C(=O)CS2)N1CCOCC1`, for which the max dye-equivalent concentration result was “inactive”.

As to `CC(=O)N1CCN(C(=O)c2cccc(S(=O)(=O)Nc3ccc(C)cc3)c2)CC1`, the max dye-equivalent concentration entry is “inactive”.

With `c1ccc(-c2[nH]ncc2-c2nc3ccccc3[nH]2)cc1`, the max dye-equivalent concentration result is “inactive”.

Turning to `CC1CCCCN1CC(=O)NCc1ccc2c(c1)OCO2` (centres undefined), the max dye-equivalent concentration was 50 nM (active).

With `O=C(O)c1ccc(NC(=O)C2CCCCC2)cc1`, the max dye-equivalent concentration result is “inactive”.

With `O=C(CN1C2CCC1CC(NC(=O)C1CC1)C2)NCc1ccccc1` (centres undefined), the max dye-equivalent concentration result was “inactive”.

Take `Cn1c(/C(C#N)=C2/CCCCCN2)nc2ccccc21`: the max dye-equivalent concentration was 23 nM (active).

For `O=c1[nH]nc(Cc2ccccn2)c2ccccc12`, the max dye-equivalent concentration result was “inactive”.

For the compound `Cc1nc(NC(=O)CCC(=O)O)sc1C(=O)N(C)C`, the max dye-equivalent concentration entry was “inactive”.

With `c1ccc(-c2cc(-c3nnc4sc(-c5ccccn5)nn34)[nH]n2)cc1`, the max dye-equivalent concentration entry was “inactive”.

`COc1ccc2nc(NC(=O)c3ccc(Br)s3)sc2c1`: the max dye-equivalent concentration was 550 nM (active).

As for `COc1ccccc1CNC(=O)C1CCN(c2nc3ccccc3o2)CC1`, the max dye-equivalent concentration result was “inactive”.

Turning to `Cc1ccc(-c2c3c(=O)n(C)c(=O)n(C)c3cn2-n2cnnc2)cc1`, the max dye-equivalent concentration result was “inactive”.

`O=c1cc(-c2ccccc2)[nH]c2nc(Cl)ccc12`: the max dye-equivalent concentration was 69 nM (active).
